# Assay results: publication PMC7862700, “An all-to-all approach to the identification of sequence-specific readers for epigenetic DNA modifications on cytosine”
# Columns and labels:
# Test in all cases: DAPPL (digital affinity profiling via proximity ligation, sequencing); 10 mM Tris-HCl pH 7.5, 50 mM NaCl, 1 mM DTT, 4% glycerol, room temperature, 30 min; GST-TFs on glutathione beads, 16-mer random dsDNA library, 0.1% formaldehyde crosslink after washing; high values mean tight binding
# Conditions in all cases: protein: recombinant; tags: N-terminal GST; dsDNA, one strand shown
# ELK4 = target: T1, ELK4 (Homo sapiens, UniProt P28324-2 1-405)
# T1 sequence: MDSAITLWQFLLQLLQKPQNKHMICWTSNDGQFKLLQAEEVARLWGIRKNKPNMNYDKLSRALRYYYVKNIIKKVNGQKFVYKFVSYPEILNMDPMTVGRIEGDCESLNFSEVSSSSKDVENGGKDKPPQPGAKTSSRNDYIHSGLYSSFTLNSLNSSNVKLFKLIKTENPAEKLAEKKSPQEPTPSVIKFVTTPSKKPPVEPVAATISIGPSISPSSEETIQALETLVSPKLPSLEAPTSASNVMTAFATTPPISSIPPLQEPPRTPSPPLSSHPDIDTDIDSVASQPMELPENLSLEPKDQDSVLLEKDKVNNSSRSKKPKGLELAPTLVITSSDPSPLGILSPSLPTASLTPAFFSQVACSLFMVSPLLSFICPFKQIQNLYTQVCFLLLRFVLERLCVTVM
# Summary of the method: (§1)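 Human transcription factors were made in yeast as GST fusions, captured on glutathione beads and barcoded with DNA. With a tag-only sample included, the pool was incubated with 200 nmole of a random double-stranded 16-mer DNA library in Tris/NaCl/DTT/glycerol buffer at room temperature for 30 min, then crosslinked with 0.1% formaldehyde after washing, ligated by proximity, amplified and sequenced. For binding signal, each hexamer's read frequency for a factor is divided by its frequency for the tag-only sample.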
# ELF4 = ELF4 (Homo sapiens, UniProt Q99607 1-663)
# Chain of ELF4 (Q99607 whole entry): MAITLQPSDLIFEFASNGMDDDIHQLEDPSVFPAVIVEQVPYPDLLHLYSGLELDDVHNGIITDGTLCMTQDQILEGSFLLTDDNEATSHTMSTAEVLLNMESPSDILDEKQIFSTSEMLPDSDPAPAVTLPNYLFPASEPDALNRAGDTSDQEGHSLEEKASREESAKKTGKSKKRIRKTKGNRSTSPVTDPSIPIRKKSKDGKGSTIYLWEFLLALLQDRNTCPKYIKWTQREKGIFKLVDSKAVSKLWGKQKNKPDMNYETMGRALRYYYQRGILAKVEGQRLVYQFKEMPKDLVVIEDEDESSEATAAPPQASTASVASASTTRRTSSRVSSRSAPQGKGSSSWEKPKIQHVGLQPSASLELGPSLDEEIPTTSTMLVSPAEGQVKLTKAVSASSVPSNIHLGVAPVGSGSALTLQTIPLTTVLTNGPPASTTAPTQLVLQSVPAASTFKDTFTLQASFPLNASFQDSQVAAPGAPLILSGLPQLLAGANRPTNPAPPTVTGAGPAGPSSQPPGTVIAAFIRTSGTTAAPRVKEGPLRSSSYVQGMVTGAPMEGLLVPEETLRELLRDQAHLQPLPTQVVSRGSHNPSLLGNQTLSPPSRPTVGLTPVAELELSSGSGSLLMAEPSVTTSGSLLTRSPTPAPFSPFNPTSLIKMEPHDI
# Summary of the method: as §1
# ELK1 = target: T2, ELK1 (Homo sapiens, UniProt P19419 1-428)
# T2 sequence: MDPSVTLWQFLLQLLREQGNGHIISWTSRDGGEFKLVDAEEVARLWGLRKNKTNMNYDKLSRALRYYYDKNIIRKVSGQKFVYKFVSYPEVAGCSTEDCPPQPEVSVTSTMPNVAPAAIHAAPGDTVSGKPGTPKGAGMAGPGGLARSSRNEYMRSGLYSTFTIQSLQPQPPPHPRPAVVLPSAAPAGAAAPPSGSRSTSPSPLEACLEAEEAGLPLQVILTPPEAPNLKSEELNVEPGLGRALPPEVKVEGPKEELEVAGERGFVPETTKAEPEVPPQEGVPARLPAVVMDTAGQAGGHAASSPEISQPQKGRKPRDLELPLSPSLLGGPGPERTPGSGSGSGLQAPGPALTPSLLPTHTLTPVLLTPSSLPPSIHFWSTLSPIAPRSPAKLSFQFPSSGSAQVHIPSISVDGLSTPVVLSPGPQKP
# Summary of the method: as §1
# ETV2 = target: T3, ETV2 (Homo sapiens, UniProt O00321 1-342)
# T3 sequence: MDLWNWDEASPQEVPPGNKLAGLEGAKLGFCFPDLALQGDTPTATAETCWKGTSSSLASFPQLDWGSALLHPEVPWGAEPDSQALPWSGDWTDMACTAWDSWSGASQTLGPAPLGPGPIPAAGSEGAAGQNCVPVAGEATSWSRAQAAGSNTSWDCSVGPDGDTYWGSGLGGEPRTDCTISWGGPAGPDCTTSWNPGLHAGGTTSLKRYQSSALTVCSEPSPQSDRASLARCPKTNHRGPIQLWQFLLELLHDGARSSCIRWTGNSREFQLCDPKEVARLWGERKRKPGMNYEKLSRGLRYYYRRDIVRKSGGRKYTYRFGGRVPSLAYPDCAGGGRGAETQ
# Summary of the method: as §1
# ETV6 = ETV6 (Homo sapiens, UniProt P41212 1-452)
# Chain of ETV6 (P41212 whole entry): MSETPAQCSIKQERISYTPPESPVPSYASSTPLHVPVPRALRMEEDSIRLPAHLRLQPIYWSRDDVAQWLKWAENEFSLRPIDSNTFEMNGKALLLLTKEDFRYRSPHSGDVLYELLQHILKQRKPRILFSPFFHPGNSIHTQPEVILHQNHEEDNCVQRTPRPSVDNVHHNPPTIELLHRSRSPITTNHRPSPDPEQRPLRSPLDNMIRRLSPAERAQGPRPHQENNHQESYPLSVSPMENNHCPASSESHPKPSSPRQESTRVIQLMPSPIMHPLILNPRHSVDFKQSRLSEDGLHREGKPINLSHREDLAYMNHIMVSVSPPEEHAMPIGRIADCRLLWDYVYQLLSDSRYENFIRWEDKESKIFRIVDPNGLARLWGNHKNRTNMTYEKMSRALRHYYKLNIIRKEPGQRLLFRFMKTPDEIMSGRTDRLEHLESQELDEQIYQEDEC
# Summary of the method: as §1
# ETV1 = ETV1 (Homo sapiens, UniProt P50549 1-477)
# Chain of ETV1 (P50549 whole entry): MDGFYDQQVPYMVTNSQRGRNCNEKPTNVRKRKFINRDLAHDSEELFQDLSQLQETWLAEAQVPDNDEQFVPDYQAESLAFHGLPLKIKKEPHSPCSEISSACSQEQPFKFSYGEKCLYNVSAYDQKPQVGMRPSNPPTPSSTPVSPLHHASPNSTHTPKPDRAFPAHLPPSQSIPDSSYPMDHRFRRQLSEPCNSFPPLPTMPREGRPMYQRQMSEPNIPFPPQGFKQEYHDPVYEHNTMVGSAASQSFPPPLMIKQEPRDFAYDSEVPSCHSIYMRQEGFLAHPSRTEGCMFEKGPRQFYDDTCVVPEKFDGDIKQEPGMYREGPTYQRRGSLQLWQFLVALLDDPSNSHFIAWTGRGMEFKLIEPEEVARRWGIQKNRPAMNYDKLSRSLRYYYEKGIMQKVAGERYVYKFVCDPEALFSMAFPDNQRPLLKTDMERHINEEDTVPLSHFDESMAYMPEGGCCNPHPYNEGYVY
# Summary of the method: as §1
# ERG = target: T4, ERG (Homo sapiens, UniProt P11308 1-479)
# T4 sequence: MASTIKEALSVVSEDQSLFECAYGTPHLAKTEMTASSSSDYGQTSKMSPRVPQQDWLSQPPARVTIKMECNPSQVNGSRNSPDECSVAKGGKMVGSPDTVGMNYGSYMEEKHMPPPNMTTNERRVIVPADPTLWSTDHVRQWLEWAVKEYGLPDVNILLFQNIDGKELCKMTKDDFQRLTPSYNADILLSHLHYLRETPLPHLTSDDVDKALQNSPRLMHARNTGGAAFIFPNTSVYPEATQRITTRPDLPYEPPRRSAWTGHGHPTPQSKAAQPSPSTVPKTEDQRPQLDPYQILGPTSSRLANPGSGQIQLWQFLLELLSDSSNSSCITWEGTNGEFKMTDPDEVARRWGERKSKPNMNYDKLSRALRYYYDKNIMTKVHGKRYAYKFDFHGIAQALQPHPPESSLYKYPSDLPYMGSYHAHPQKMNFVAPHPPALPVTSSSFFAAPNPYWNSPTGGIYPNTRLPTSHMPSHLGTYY
# Summary of the method: as §1
# ELK3 = target: T5, ELK3 (Homo sapiens, UniProt P41970 1-407)
# T5 sequence: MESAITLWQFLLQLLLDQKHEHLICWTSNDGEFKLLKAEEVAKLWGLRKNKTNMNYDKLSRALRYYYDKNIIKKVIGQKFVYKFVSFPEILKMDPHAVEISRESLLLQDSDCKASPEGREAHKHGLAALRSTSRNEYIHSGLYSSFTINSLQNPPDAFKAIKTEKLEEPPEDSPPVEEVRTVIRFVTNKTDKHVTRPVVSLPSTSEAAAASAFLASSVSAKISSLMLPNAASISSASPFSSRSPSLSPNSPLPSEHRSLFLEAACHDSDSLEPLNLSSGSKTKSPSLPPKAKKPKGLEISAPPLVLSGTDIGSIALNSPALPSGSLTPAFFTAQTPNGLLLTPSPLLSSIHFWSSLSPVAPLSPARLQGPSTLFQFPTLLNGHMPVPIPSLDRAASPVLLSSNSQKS
# Summary of the method: as §1
# ELF3 = target: T6, ELF3 (Homo sapiens, UniProt P78545 1-371)
# T6 sequence: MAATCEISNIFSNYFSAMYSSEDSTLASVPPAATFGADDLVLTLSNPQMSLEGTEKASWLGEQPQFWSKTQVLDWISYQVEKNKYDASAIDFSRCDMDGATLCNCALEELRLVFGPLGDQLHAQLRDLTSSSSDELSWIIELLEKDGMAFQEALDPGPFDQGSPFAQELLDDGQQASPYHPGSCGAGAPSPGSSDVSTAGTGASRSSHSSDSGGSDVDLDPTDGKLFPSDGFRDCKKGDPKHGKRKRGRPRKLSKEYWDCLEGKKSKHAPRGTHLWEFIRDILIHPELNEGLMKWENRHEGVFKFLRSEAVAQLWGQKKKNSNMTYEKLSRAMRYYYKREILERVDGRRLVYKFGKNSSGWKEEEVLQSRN
# Summary of the method: as §1
# CRX = CRX (Homo sapiens, UniProt O43186 1-299)
# Chain of CRX (O43186 whole entry): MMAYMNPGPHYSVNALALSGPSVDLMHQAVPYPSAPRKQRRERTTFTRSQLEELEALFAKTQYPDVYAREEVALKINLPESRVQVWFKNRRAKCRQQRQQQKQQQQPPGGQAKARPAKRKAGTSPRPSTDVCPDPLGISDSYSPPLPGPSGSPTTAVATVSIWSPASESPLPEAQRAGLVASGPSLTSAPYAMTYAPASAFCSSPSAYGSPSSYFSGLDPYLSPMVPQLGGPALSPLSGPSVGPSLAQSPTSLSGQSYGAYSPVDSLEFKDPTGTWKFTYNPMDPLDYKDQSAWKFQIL
# Summary of the method: as §1
# ERF = target: T7, ERF (Homo sapiens, UniProt P50548 1-548)
# T7 sequence: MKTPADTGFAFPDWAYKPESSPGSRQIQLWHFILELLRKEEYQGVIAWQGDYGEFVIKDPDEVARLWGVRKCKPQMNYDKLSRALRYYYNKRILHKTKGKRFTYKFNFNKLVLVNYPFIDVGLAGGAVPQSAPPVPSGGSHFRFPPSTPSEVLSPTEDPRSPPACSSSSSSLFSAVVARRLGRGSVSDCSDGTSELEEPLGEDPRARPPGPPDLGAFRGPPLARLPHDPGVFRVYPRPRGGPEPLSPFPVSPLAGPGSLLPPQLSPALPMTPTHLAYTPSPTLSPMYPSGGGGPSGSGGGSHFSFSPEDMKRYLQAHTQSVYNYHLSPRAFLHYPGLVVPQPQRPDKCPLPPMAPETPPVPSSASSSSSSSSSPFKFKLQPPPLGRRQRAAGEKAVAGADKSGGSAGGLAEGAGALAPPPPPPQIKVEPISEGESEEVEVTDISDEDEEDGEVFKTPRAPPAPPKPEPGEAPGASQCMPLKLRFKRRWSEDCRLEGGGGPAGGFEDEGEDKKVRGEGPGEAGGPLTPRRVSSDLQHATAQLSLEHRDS
# Summary of the method: as §1
sequence,measurement,setting,value
CTGTGT,binding signal,ELK4,"1.04 fold enrichment (6-mer frequency, TF over GST control)"
AGGTAC,binding signal,ELF4,"1.01 fold enrichment (6-mer frequency, TF over GST control)"
GTCACC,binding signal,ELF4,"1.01 fold enrichment (6-mer frequency, TF over GST control)"
AACGGT,binding signal,ELK1,"1.06 fold enrichment (6-mer frequency, TF over GST control)"
same,binding signal,ELF4,"1.03 fold enrichment (6-mer frequency, TF over GST control)"
same,binding signal,ETV2,"1.05 fold enrichment (6-mer frequency, TF over GST control)"
same,binding signal,ETV6,"1.01 fold enrichment (6-mer frequency, TF over GST control)"
GAGCTC,binding signal,ELF4,"1.02 fold enrichment (6-mer frequency, TF over GST control)"
same,binding signal,ELK4,"1.04 fold enrichment (6-mer frequency, TF over GST control)"
same,binding signal,ETV1,"1.05 fold enrichment (6-mer frequency, TF over GST control)"
GTGTTA,binding signal,ELK1,"1.02 fold enrichment (6-mer frequency, TF over GST control)"
same,binding signal,ERG,"1.01 fold enrichment (6-mer frequency, TF over GST control)"
same,binding signal,ELK3,"1.02 fold enrichment (6-mer frequency, TF over GST control)"
same,binding signal,ELK4,"1.04 fold enrichment (6-mer frequency, TF over GST control)"
same,binding signal,ETV2,"1.01 fold enrichment (6-mer frequency, TF over GST control)"
same,binding signal,ELF3,"1.15 fold enrichment (6-mer frequency, TF over GST control)"
same,binding signal,CRX,"1.11 fold enrichment (6-mer frequency, TF over GST control)"
same,binding signal,ERF,"1.06 fold enrichment (6-mer frequency, TF over GST control)"
